Calls of active or inactive are those of the source. Unless noted, calls follow the shape of the dose curve; as a rule, active = well fitted curve in the direction sought with a large enough effect in the repeat runs; inconclusive = weak or mixed curves; inactive = no such curve, though single readings can be large; an effect the other way counts as inactive or inconclusive.
Tests used:
[1] = tested on: thyroid hormone receptor (rat, GH3 cells); test: qHTS assay to identify small molecule agonists of the thyroid receptor (TR) signaling pathway (AID 743066; calls by dose curve); details: GH3.TRE-Luc cells, TR agonist luciferase, 24 h; series mostly up to 83.9 µM
[2] = target: Estrogen receptor (Homo sapiens) (UniProt P03372); test: qHTS assay to identify small molecule antagonists of the estrogen receptor alpha (ER-alpha) signaling pathway (AID 743069; active = well fitted curve in the direction sought with a large enough effect in the signal ratio in the repeat runs, not every such curve was filed as active; inconclusive = weak or mixed curves, or effect the other way; inactive = no such curve, though single readings can be large or run the other way; the % refers to the signal ratio; also: potency is read from the fitted curve at half-maximal effect); details: HEK293 ER-alpha-UAS-bla, beta-lactamase ratio, antagonist mode; series mostly up to 69.4 µM
Procedure, shortened: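 Estradiol-stimulated ER-alpha-UAS-bla HEK293 cells, 18 hr compound exposure at 37C. LiveBLAzer B/G substrate, 2 hr RT, fluorescence read.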

[3] = qHTS assay to identify small molecule antagonists of the estrogen receptor alpha (ER-alpha) signaling pathway - cell viability counter screen (AID 743074; calls by dose curve;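 also: HEK293 cells carrying ER-alpha-UAS-bla reporter stimulated with 17beta-estradiol; nearly all actives have a fitted effect of over 45% in size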); details: ERalpha-bla HEK293 viability, CellTiter-Glo luminescence, 18 h; series mostly up to 69.4 µM
[4] = target: Estrogen receptor (Homo sapiens) (UniProt P03372); test: qHTS assay to identify small molecule agonists of the estrogen receptor alpha (ER-alpha) signaling pathway using the BG1 cell line (AID 743079); details: BG1Luc4E2 cells, ERE-luciferase agonist, 22 h; series mostly up to 70.3 µM; also: nearly all actives have a fitted effect of over 20% in size
Aromatase (Homo sapiens) = Aromatase (Homo sapiens) (UniProt P11511); test: qHTS assay to identify aromatase inhibitors (AID 743083); details: MCF-7 aro ERE, testosterone-driven ERE luciferase, 24 h; series mostly up to 70.3 µM; also: nearly all actives have a fitted effect of over 55% in size
[5] = qHTS assay to identify aromatase inhibitors - cell viability counter screen (AID 743084); details: MCF-7 aro ERE viability, CellTiter-Fluor, 24 h; series mostly up to 70.3 µM;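 also: cells stimulated with testosterone during compound exposure; nearly all actives have a fitted effect of over 55% in size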
[6] = qHTS assay to identify small molecule that activate the aryl hydrocarbon receptor (AhR) signaling pathway - cell viability counter screen (AID 743086); details: HepG2-AhR-luc viability, CellTiter-Fluor, 24 h; series mostly up to 70.3 µM;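 also: HepG2 liver cells carrying the AhR DRE luciferase reporter; nearly all actives have a fitted effect of over 45% in size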
Procedure, shortened: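 HepG2-AhR-luc (HG2L7.5c1) cells, 4000/well, were preincubated 5 h at 37C, exposed to compound in qHTS format for 24 hr at 37C, then given CellTiter-Fluor for 30 min; viability was read as fluorescence in the reporter wells.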

[7] = target: Peroxisome proliferator-activated receptor gamma (Homo sapiens) (UniProt P37231); test: qHTS assay to identify small molecule agonists of the peroxisome proliferator-activated receptor gamma (PPARg) signaling pathway (AID 743094; active = well fitted activation curve with a large enough effect in the signal ratio in the repeat runs, not every such curve was filed as active; inconclusive = weak or mixed curves, or effect the other way; inactive = no such curve, though single readings can be large or run the other way; the % refers to the signal ratio); details: HEK293H PPARg-UAS-bla, beta-lactamase FRET ratio, 17 h; series mostly up to 57 µM
Procedure, shortened: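 GeneBLAzer PPARg UAS-bla HEK293H cells carrying a stably integrated beta-lactamase reporter were pre-incubated 5 h at 37C, then exposed to compounds in DMSO for 17 h at 37C; LiveBLAzer B/G FRET substrate was added for 1 h at room temperature and fluorescence read.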

[8] = qHTS assay for small molecule agonists of the antioxidant response element (ARE) signaling pathway - cell viability counter screen (AID 743203; calls by dose curve; also: nearly all actives have a fitted effect of over 55% in size); details: ARE-bla HepG2 viability, CellTiter-Glo luminescence, 16 h; series mostly up to 73.3 µM
Procedure, shortened: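 CellSensor ARE-bla HepG2 cells, 2,000 per well, rested 5 hrs at 37C/5% CO2, then exposed to compound in DMSO for 16 hrs; viability read as CellTiter-Glo luminescence after 30 min at room temperature, in the reporter wells.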

[9] = qHTS assay for small molecule activators of the heat shock response signaling pathway (AID 743210; active = well fitted activation curve with a large enough effect in the signal ratio in the repeat runs, with a control signal flat, not every such curve was filed as active; inconclusive = weak or mixed curves; the % refers to the signal ratio;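 also: HeLa cells with beta-lactamase reporter driven by heat shock elements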); details: HeLa HSE-bla reporter, beta-lactamase ratio, 5 h; series mostly up to 62.6 µM
Procedure, shortened: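 Reporter gene assay: HeLa cells stably bearing an HSE-bla construct, compound treatment 5 h at 37 C, LiveBLAzer substrate 2.5 h at RT, fluorescence intensity.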

[10] = target: Estrogen receptor (Homo sapiens) (UniProt P03372); test: qHTS assay to identify small molecule agonists of the estrogen receptor alpha (ER-alpha) signaling pathway (AID 743075; calls by dose curve;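 also: HEK293 GripTite cells with ER-alpha and UAS-driven beta-lactamase reporter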); details: HEK293 ER-alpha-UAS-bla, beta-lactamase FRET ratio, 18 h; series mostly up to 70.1 µM
[11] = qHTS assay to identify small molecule antagonists of the estrogen receptor alpha (ER-alpha) signaling pathway using the BG1 cell line - cell viability counter screen (AID 743081); details: BG1Luc4E2 viability, CellTiter-Fluor, 22 h; series mostly up to 70.3 µM;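 also: compound given together with 17beta-estradiol as the ER stimulus; nearly all actives have a fitted effect of over 45% in size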
[12] = target: Aryl hydrocarbon receptor (Homo sapiens) (UniProt P35869); test: qHTS assay to identify small molecule that activate the aryl hydrocarbon receptor (AhR) signaling pathway (AID 743085); details: HepG2 AhR-luc (HG2L7.5c1), luciferase, 24 h; series mostly up to 70.3 µM;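 also: HG2L7.5c1 human HepG2 liver cells with stably integrated DRE-driven firefly reporter; nearly all actives have a fitted effect of over 15% in size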
Procedure, shortened: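 AhR agonist activity is inferred from enhanced light output of a DRE-controlled firefly luciferase reporter in HepG2 cells, measured with ONE-Glo following 24 h treatment at 37C.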

[13] = qHTS assay for small molecule agonists of the antioxidant response element (ARE) signaling pathway (AID 743202; active = well fitted activation curve with a large enough effect in the signal ratio in the repeat runs, not every such curve was filed as active; inconclusive = weak or mixed curves, or effect the other way; inactive = no such curve, though single readings can be large or run the other way; the % refers to the signal ratio; also: potency is read from the fitted curve at half-maximal effect); details: HepG2 ARE-bla reporter, beta-lactamase FRET, 16 h; series mostly up to 73.3 µM
Procedure, shortened: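 Compounds delivered in DMSO to ARE-bla HepG2 cells (2,000 cells/well, pre-incubated 5 h) and left 16 h at 37 C. LiveBLAzer B/G FRET substrate then added for 2 h at RT before fluorescence reading.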

[14] = qHTS assay for small molecule activators of the heat shock response signaling pathway - cell viability counter screen (AID 743209); details: HSE-bla HeLa viability, CellTiter-Glo luminescence, 5 h; series mostly up to 62.6 µM; also: nearly all actives have a fitted effect of over 50% in size
Procedure, shortened: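 CellSensor HSE-bla HeLa cells, plated overnight at 37 C/5% CO2, were exposed to compounds in DMSO for 5 h at 37 C. Viability was then read in the same wells by CellTiter-Glo luminescence after 30 min at room temperature.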

[15] = qHTS assay to identify small molecule antagonists of the peroxisome proliferator-activated receptor gamma (PPARg) signaling pathway - cell viability counter screen (AID 743194); details: PPARg-bla HEK293H viability, CellTiter-Glo luminescence, 17 h, co-treated with 50 nM rosiglitazone; series mostly up to 62.6 µM; also: nearly all actives have a fitted effect of over 55% in size
Procedure, shortened: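 PPARg-UAS-bla HEK293H cells were plated, rested 5 h at 37 C, then treated with compounds plus rosiglitazone (50 nM final) for 17 h at 37 C; viability was then read by CellTiter-Glo luminescence after 30 min at room temperature.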

[16] = qHTS assay to identify small molecule antagonists of the estrogen receptor alpha (ER-alpha) signaling pathway using the BG1 cell line (AID 743080; calls by dose curve;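 also: BG1 cells stimulated with 17beta-estradiol alongside compound; nearly all actives have a fitted effect of over 25% in size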); details: BG1Luc4E2 ERE-luciferase antagonist mode, luminescence; series mostly up to 70.3 µM
Procedure, shortened: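 BG1-Luc-4E2 cells (endogenous full-length ER-alpha, 4xERE luciferase) hormone-starved 5 days in charcoal-stripped FBS, plated 4,000/well for 24 h, then compound plus 17beta-estradiol for 21.5 h at 37 C; ONE-Glo luminescence read.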

[17] = qHTS assay to identify small molecule antagonists of the thyroid receptor (TR) signaling pathway (AID 743065); details: GH3.TRE-Luc, T3-stimulated luciferase inhibition, 23.5 h; series mostly up to 70.3 µM; also: nearly all actives have a fitted effect of over 55% in size
Procedure, shortened: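 GH3.TRE-Luc rat pituitary cells carrying two TR response elements driving luciferase were plated for 4 h, given compound plus 1 nM T3 (final), and incubated 23.5 h at 37 C. ONE-Glo luminescence measured reporter inhibition; CellTiter-Fluor fluorescence tracked cytotoxicity.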

[18] = target: Peroxisome proliferator-activated receptor gamma (Homo sapiens) (UniProt P37231); test: qHTS assay to identify small molecule antagonists of the peroxisome proliferator-activated receptor gamma (PPARg) signaling pathway (AID 743191; calls by dose curve; also: nearly all actives have a fitted effect of over 30% in size); details: HEK293H PPARg-UAS-bla, beta-lactamase ratio, antagonist, 17 h; series mostly up to 62.6 µM
Procedure, shortened: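 GeneBLAzer PPARg UAS-bla HEK293H cells carrying a UAS-driven beta-lactamase reporter were plated at 3000 cells/well, preincubated 5 h at 37C, then given compound for 17 h at 37C; LiveBLAzer B/G FRET substrate was read after 1 h at room temperature.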

Measured: Potency

Sequence of Aryl hydrocarbon receptor (Homo sapiens) (P35869 whole entry, looked up): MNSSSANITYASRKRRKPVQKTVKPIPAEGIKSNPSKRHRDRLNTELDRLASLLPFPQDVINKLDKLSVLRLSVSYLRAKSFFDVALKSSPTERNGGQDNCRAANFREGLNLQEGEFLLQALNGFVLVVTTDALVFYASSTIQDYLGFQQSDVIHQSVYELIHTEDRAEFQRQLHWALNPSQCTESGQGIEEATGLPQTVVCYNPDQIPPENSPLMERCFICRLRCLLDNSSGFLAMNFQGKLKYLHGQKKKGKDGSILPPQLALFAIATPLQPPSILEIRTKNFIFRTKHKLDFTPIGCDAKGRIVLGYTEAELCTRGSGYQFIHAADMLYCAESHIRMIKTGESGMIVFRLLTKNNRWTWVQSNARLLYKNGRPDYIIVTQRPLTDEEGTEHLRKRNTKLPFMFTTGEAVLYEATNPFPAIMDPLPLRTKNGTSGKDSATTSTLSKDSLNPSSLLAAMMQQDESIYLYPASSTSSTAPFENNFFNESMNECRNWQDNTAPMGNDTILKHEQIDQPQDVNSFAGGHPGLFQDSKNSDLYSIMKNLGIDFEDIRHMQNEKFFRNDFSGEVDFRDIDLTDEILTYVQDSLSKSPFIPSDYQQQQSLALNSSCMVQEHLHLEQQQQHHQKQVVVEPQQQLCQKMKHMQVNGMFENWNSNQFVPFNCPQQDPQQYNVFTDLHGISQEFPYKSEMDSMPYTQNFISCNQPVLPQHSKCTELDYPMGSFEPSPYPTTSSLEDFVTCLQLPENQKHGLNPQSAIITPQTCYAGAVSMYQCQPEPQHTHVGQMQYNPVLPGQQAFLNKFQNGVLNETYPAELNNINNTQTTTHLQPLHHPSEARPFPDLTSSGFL
Sequence of Peroxisome proliferator-activated receptor gamma (Homo sapiens) (P37231 whole entry, looked up): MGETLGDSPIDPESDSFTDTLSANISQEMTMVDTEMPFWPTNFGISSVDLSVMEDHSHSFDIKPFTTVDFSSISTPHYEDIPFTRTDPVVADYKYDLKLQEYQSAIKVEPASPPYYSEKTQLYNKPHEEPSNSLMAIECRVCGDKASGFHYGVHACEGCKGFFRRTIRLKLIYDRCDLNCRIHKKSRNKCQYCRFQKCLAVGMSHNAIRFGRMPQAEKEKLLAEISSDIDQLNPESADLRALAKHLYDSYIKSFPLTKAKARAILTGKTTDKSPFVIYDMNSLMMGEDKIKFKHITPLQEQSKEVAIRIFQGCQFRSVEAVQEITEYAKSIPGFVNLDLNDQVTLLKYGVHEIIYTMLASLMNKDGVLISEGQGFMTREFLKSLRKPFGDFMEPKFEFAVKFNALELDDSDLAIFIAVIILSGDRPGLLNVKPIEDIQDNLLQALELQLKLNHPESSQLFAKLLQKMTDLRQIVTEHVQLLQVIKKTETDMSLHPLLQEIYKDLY
Sequence of Aromatase (Homo sapiens) (P11511 whole entry, looked up): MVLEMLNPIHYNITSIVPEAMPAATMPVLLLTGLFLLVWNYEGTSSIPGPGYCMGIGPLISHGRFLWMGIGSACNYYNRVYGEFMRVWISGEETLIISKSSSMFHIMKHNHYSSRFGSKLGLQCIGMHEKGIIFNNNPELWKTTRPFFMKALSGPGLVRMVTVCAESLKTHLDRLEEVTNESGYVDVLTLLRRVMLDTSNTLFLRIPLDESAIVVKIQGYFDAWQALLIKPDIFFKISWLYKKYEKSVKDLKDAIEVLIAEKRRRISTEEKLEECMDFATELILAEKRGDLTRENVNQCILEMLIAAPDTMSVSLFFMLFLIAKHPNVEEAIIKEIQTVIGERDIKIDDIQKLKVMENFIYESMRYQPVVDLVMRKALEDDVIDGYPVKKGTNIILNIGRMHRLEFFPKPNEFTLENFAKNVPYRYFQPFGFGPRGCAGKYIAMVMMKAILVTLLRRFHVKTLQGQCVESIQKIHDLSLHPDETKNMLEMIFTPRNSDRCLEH
Sequence of Estrogen receptor (Homo sapiens) (P03372 whole entry, looked up): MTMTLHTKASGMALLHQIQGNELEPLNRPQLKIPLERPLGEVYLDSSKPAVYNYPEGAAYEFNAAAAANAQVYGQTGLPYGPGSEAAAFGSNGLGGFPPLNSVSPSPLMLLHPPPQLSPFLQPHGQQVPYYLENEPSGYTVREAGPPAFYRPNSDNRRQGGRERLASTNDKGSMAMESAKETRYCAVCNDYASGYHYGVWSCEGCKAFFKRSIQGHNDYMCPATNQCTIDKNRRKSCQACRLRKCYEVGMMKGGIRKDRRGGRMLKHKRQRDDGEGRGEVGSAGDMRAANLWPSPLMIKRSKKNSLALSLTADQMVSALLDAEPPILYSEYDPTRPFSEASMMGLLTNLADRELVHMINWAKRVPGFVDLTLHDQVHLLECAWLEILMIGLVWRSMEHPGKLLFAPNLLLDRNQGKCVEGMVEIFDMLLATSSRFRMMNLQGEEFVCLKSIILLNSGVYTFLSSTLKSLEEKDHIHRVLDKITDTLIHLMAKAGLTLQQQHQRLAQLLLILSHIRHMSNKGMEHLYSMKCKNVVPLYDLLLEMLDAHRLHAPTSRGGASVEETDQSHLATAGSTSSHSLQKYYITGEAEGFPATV

Cc1cc(C)c(/C=C2\C(=O)Nc3ccccc32)[nH]1
active: [2] 26.8 µM [inconclusive]
inactive: [1] | [3] | [4] | Aromatase (Homo sapiens) | [5] | [6] | [7] | [8] | [9]

Nc1nc2c(ncn2COCCO)c(=O)[nH]1
not listed: [1] | [7] | [15] | [16] | [17] | [18]
inactive: all other assays above

CCCc1ccc(OCC(=O)N2CCN(C(=O)COc3ccc(CCC)cc3OC)CC2)c(OC)c1
active: [13] 29.8 µM
inactive: [15] | [8] | [14] | [9]

CCCCCC/C=C\CCCCCCCC(=O)O
not listed: [1] | [6] | [7] | [9] | [14] | [17] | [18]
inactive: all other assays above

OCC(F)(F)F
not listed: [2] | [4] | [10] | [16]
inactive: all other assays above
